{
  "source": "PubChem BioAssay AID1850",
  "about": "(Southern Research Specialized Biocontainment Screening …, 2009)",
  "note": "The campaign covered roughly 310,000 compounds. About 1,000 (0.32%) were called active. A selection follows. Measured potencies and affinities stand elsewhere. Values without a mark were called inactive. No rule for the calls is given here.",
  "data": [
    {"assay": "Inhibition of PhoP regulon, Salmonella typhi GFP reporter cells, confirmation, 4 h (AID 1850);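 also: 0% = induced wells with vehicle and 100% = uninduced wells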", "details": "Salmonella Typhi PhoP-promoter GFP reporter, fluorescence, at 50 µM, hits give high values", "units": {"inhibition": "%"}, "values": [
      {"smiles": "CS(=O)(=O)N1CCN(c2ccccc2NC(=S)NC(=O)c2cccs2)CC1", "inhibition": -10.5},
      {"smiles": "N#CCSc1nccc(/C=C/c2ccccc2)n1", "inhibition": 6.91},
      {"smiles": "O=C(O)C[C@H]1c2cc(F)ccc2S(=O)(=O)N1C1CCCC1", "inhibition": -2.28},
      {"smiles": "CC(=O)Nc1ccccc1N(C)S(=O)(=O)c1ccc(C)cc1", "inhibition": -1.46},
      {"smiles": "Cn1c(=O)n(C)c2cc([N+](=O)[O-])c(N3CCN(C(=O)c4ccc(Cl)cc4)CC3)cc21", "inhibition": -4.31},
      {"smiles": "CCCc1cc(=O)n2[nH]c(C)nc2n1", "inhibition": 18.9},
      {"smiles": "Cc1cc(C)c(C(=O)CC(=O)c2ccccc2Cl)c(O)c1", "inhibition": 11.6},
      {"smiles": "Cc1ccc(C(=O)CC(=O)c2cc(Cl)ccc2O)cc1", "inhibition": -2.62},
      {"smiles": "Cc1ccc(C(=O)CC(=O)c2cccc(F)c2)c(O)c1", "inhibition": 5.16},
      {"smiles": "Cc1cccc(C(=O)CC(=O)c2cc(Cl)ccc2O)c1", "inhibition": 1.32},
      {"smiles": "O=C(CC(=O)c1ccccc1O)c1ccc(F)cc1", "inhibition": 3.76},
      {"smiles": "Cc1ccc(O)c(C(=O)CC(=O)c2cccc(F)c2)c1", "inhibition": 8.82},
      {"smiles": "CC(CC(=O)NCc1ccco1)S(=O)(=O)c1ccc2c(c1)CCN2C(=O)C1CC1", "note": "(stereo not drawn)", "inhibition": -3.2},
      {"smiles": "O=c1c(C/C=C/c2ccccc2)c(O)ccn1CCc1c[nH]c2ccccc12", "inhibition": 4.16},
      {"smiles": "CCOCCOC(NC(=O)c1ccccc1)(C(F)(F)F)C(F)(F)F", "inhibition": -1.49},
      {"smiles": "CCOC(=O)CSc1nc(Nc2ccc3c(c2)OCO3)c2ccccc2n1", "inhibition": -1.83},
      {"smiles": "O=C(COc1ccc(Br)cc1CNCCCN1CCOCC1)Nc1ccccc1", "inhibition": -6.17},
      {"smiles": "COc1cccc(-c2nc(N)nc(SC)c2C#N)c1", "inhibition": 5.06},
      {"smiles": "CC(C)n1c(CN2CCN(C)CC2)nc2c1c(=O)n(C)c(=O)n2C", "inhibition": 2.65},
      {"smiles": "O=c1[nH]c(C2CCN(S(=O)(=O)c3ccccc3)CC2)nc2c1nnn2Cc1ccc2c(c1)OCCO2", "inhibition": -22.2},
      {"smiles": "OCC1(Cc2ccc(F)cc2)CCCN(CCc2ccccc2)C1", "note": "(stereo not drawn)", "inhibition": 0.44},
      {"smiles": "CCOc1ccccc1NC(=O)c1ccc2c(c1)C(=O)N(CC1CCCO1)C2=O", "note": "(stereo not drawn)", "inhibition": -5.65},
      {"smiles": "Cc1cccc(NC(=O)Nc2ccncc2)c1", "inhibition": 16.9},
      {"smiles": "O=C(Nc1ccc(C2=NCCN2)cc1)c1ccc(Cl)c(C(=O)Nc2ccc(C3=NCCN3)cc2)c1", "inhibition": 1.21},
      {"smiles": "C/C(CC(=O)Nc1cc(C)ccn1)=N\\NC(=O)c1ccncc1", "inhibition": 3.7},
      {"smiles": "CCOC(=O)Cn1c(=N)n(CCOc2ccc(OC)cc2)c2ccccc21", "inhibition": 10.3},
      {"smiles": "CCOC(=O)Cn1c(=N)n(CCOc2cccc(C)c2)c2ccccc21", "inhibition": -0.323},
      {"smiles": "O=C(NCc1ccccn1)C1CN(S(=O)(=O)c2ccccc2)CCN1S(=O)(=O)c1ccccc1", "note": "(stereo not drawn)", "inhibition": 1.61},
      {"smiles": "Cc1sc2ncnc(SCC(=O)N3CCCC(C(F)(F)F)C3)c2c1C", "note": "(stereo not drawn)", "inhibition": 8.83},
      {"smiles": "Cc1cc(OCC(=O)N2CCC[C@@H]2C(=O)O)c2c(C)c(C)c(=O)oc2c1", "inhibition": 5.08},
      {"smiles": "O=C1CCCN1c1ncc(S(=O)(=O)c2ccc([N+](=O)[O-])cc2)s1", "inhibition": 0.41},
      {"smiles": "O=C(Nc1ncc([N+](=O)[O-])s1)C1CC(=O)N(c2ccc(F)cc2)C1", "note": "(stereo not drawn)", "inhibition": 13},
      {"smiles": "O=C(CCc1nnc2ccc(N3CCCCC3)nn12)NCc1ccco1", "inhibition": -3.14},
      {"smiles": "Cc1cc(C)c2nc(N(CCCN(C)C)C(=O)c3ccc(S(=O)(=O)N4CC(C)OC(C)C4)cc3)sc2c1", "note": "(stereo not drawn)", "inhibition": 7.15},
      {"smiles": "O=C1CC(c2ccco2)Sc2ccccc2N1", "note": "(stereo not drawn)", "inhibition": -2.22},
      {"smiles": "O=C1NC(c2ccco2)Nc2ccccc21", "note": "(stereo not drawn)", "inhibition": -3.49},
      {"smiles": "O=C1CC(c2ccccc2)CC(=O)C1=CN1CCCC1", "note": "(stereo not drawn)", "inhibition": -0.41},
      {"smiles": "CC(=O)NNC(=S)NC(=O)c1ccc(C)cc1", "inhibition": 9.68},
      {"smiles": "COCCCNC(=S)NNC(=O)c1csc(C)n1", "inhibition": 3.64},
      {"smiles": "CC(=O)NC(=S)NNC(=O)CCc1ccccc1", "inhibition": -2.11},
      {"smiles": "Cc1ccc(C(=O)NNC(=S)NC(=O)c2ccc(Cl)cc2)cc1", "inhibition": 6.07},
      {"smiles": "Cc1ccc(C(=O)NC(=S)NNC(=O)c2ccccc2)cc1", "inhibition": 19.1},
      {"smiles": "O=C(CCc1ccccc1)NNC(=S)NC(=O)c1ccc(Cl)cc1", "inhibition": 10.2},
      {"smiles": "CC(=O)NNC(=S)NC(=O)c1cccc([N+](=O)[O-])c1", "inhibition": 5.04},
      {"smiles": "COCCCNC(=S)NNC(=O)c1cccnc1", "inhibition": 1.9},
      {"smiles": "CC(C)CN(Cc1cc(=O)oc2cc3c(cc12)CCCC3)CC(C)C", "inhibition": 3.63},
      {"smiles": "CCOc1ncccc1C(=O)OCCN1C(=O)c2ccccc2C1=O", "inhibition": 7.33},
      {"smiles": "O=C(NNS(=O)(=O)c1ccccc1)c1cccc([N+](=O)[O-])c1", "inhibition": -3.37},
      {"smiles": "Cc1ccc(S(=O)(=O)NCc2cccnc2)c(C)c1", "inhibition": 0.7},
      {"smiles": "COc1ccc(-c2nc3n(c(=O)c2C#N)CCS3)cc1", "inhibition": 2},
      {"smiles": "CCCNS(=O)(=O)c1cc2c3c(c1)C(C)C(=O)N3CCC2", "note": "(stereo not drawn)", "inhibition": 8.86},
      {"smiles": "CC(=O)c1ccc(NC(=S)N2CCN(CCO)CC2)cc1", "inhibition": 5.45},
      {"smiles": "Cc1cc(C)c(C(N)=O)c(NCCc2ccccc2)n1", "inhibition": -2.71},
      {"smiles": "c1ccc(-c2nnc(CSc3nc4ccccc4[nH]3)o2)cc1", "inhibition": -20.5},
      {"smiles": "CC1CCCCN1C(=O)c1ccc(NC(=O)c2ccccc2Cl)cc1", "note": "(stereo not drawn)", "inhibition": 3.28},
      {"smiles": "O=C(NC(=S)NNC(=O)c1ccccc1O)c1ccccc1", "inhibition": 4.34},
      {"smiles": "O=C(CCc1ccccc1)NNC(=O)CCc1ccccc1", "inhibition": -2.48},
      {"smiles": "O=C(CCc1ccccc1)NNC(=O)c1ccccc1Cl", "inhibition": 3.05},
      {"smiles": "O=C(NNC(=S)Nc1ccccc1)c1ccc(O)cc1", "inhibition": 9.42},
      {"smiles": "c1ccc(C[C@H]2CNCCN2CC2(c3ccccc3)CC2)cc1", "inhibition": -6.5},
      {"smiles": "Cc1cc2oc(C(=O)NCc3ccccc3)cc(=O)c2cc1C", "inhibition": -12.8},
      {"smiles": "CC1=NNC(=O)/C1=C\\c1cn(-c2ccccc2)nc1-c1ccccc1", "inhibition": 10.4},
      {"smiles": "CC1=C(C(=O)Nc2ccc(C)cc2C)C(c2cccs2)NC(=S)N1", "note": "(stereo not drawn)", "inhibition": 2.73}
    ]}
  ]
}
